# Hits are enriched below; roughly 1% of the tested compounds scored in any of these assays.
# E-sel TNF inh = E-selectin induction blockers in HUVEC – imaging, immunofluorescence, high content, primary screen; AID 1246, 2008; hit rate 0.71% among 120,000; inhibition, % at 2 µM; HUVEC TNFa-induced E-selectin immunofluorescence;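 active means inhibition above the batch mean plus 3 SD, and confirmed as a hit on visual image review, cut at about 43% in these data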;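 further: 0% = TNF-stimulated DMSO wells and 100% = unstimulated control wells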
# TNFa cytotox = cytotoxicity in TNFa-stimulated HUVEC, primary screen, cytotoxicity control for VCAM1 expression modulator project, imaging, Hoechst nuclei count; cell count reduction, % at 2 µM; HUVEC TNFalpha-stimulated, Hoechst cell count; AID 848, 2007; hit rate 0.17% among 93,000;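 active means cell count reduction exceeding the screen mean by over 5 SD, scaled to untreated wells per plate, cut at about 78% in these data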;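 further: cells counted after 24 h of TNF alpha exposure following the 1 h pretreatment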
# VCAM1 TNFa inh = inhibitors of TNFa-induced VCAM1 expression, primary screen, imaging, HUVEC, TNFa stimulus, immunofluorescence | HUVEC TNFa-induced VCAM-1 immunofluorescence, high-content imaging | hit rate 0.48% among 95,000 | inhibition, % at 2 µM | AID 802, 2007;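 active means inhibition above the batch mean plus 3 SD, with images confirmed as a hit by eye, cut at about 37% in these data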;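 further: 0% = TNF-stimulated DMSO wells and 100% = unstimulated control wells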
# cytoskel mod = modifiers of F-actin cytoskeleton organization, primary screen, imaging, HUVEC, phalloidin staining, high-content imaging; hit rate 0.18% among 91,000; AID 836, 2007; inhibition, % at 2 µM; HUVEC TNFa F-actin phalloidin imaging;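 active means inhibition above the batch mean plus 3 SD and confirmed as a hit by visual image inspection, cut at about 30% in these data, passing the limit was not always enough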
# Active calls of the source: *; . = no result shown.
SMILES,E-sel TNF inh,TNFa cytotox,VCAM1 TNFa inh,cytoskel mod
COc1ccc(C2C(C#N)=C(SCC(=O)Nc3ccc(C)cc3)NC3=C2C(=O)CC(C)(C)C3)cc1 (configuration not stated),65.7*,-6.4,-7.3,6.3
Cc1ccc(Nc2nc(-c3c(C)nc4ncccn34)cs2)cc1,37.9,39.9,11.6,-32.5
O=C(COC(=O)CCc1ccc(S(=O)(=O)N2CCOCC2)cc1)NC1CCCC1,62.9*,.,.,.
COc1ccc(C(=O)c2c(C(F)(F)F)oc3c2C(=O)c2ccccc2C3=O)cc1,-4.7,29.9,93.8*,-33.5
CCOC(=O)c1cnc(-n2nc(C)cc2C)nc1N(C)C,.,-5.9,5.9,-6.8
CC(=O)NC(=S)Nc1ccccc1C(=O)Nc1ccccc1,9.6,.,.,.
N#Cc1c(NCc2ccccc2)ccnc1NCc1cccnc1,-18.4,.,92.9*,37.9
CCOC(=O)C1C(=O)CC(C)(O)C(C(=O)OCC)C1c1ccccc1 (configuration not stated),59.1*,-5.9,-20.2,19.1
Cc1ccccc1-n1ncc2c([N+](=O)[O-])cc([N+](=O)[O-])cc21,-13.7,-14.6,0.8,-4.5
COC(=O)N/N=C\c1ccc(-c2cc(Cl)c(Cl)cc2Cl)o1,6.9,.,.,.
Oc1ccc(Nc2nc(-c3ccc4ccccc4c3)cs2)cc1,13.9,-7.8,74.8*,18.1
CCC(=O)OC1c2ccccc2C(=O)N1Cc1ccccc1 (configuration not stated),.,-1.7,3.8,-15.6
CCOC(=O)c1ccc2[nH]c3c(c2c1)CCCCC3=O,-23.5,4.8,-6.5,-4.0
O=C(O)C(=O)/C(=C\c1ccccc1)c1ccc2ccccc2n1,90.6*,-8.9,2.5,6.2
Cc1nn(Cc2ccc(C(=O)Nc3ccccc3C(F)(F)F)o2)c(C)c1Br,-13.6,-9.5,-8.8,-18.8
Cc1cccc(NC(=S)Nc2ccccn2)c1C,62.1*,.,.,.
CCOc1ccccc1NC(=O)CSc1nnc2ccc(-c3cccnc3)nn12,-76.7,.,.,.
CC(C)C(=O)Nc1ccc(C(=O)NC2CCSC2=O)cc1 (configuration not stated),31.1,-43.4,-4.9,-2.2
CC1=NN(c2ccccc2)C(=O)C1C(=O)c1ccc(Cl)cc1 (configuration not stated),35.7,5.0,13.9,-5.4
CCOC(=O)c1cnc(-n2nc(C)cc2C)nc1NCc1ccccc1,.,75.6,91.8*,-48.9
COc1ccc(S(=O)(=O)Cc2ccc(C(=O)N3CCOCC3)o2)cc1,95.4*,.,.,.
Cc1nc2sc(C(c3cccc(F)c3)N3CCN(C(=O)c4ccco4)CC3)c(O)n2n1 (configuration not stated),-29.6,-2.3,1.1,-3.4
Cc1sc2ncn(Cc3ccccc3F)c(=O)c2c1C,-22.8,.,.,.
CCOC(=O)C1CCCN(S(=O)(=O)c2cn(C)c(=O)n(C)c2=O)C1 (configuration not stated),.,79.3*,-24.4,-12.7
COc1ccc(-n2nnnc2SCC(=O)NC(=O)Nc2ccc3c(c2)OCCO3)cc1,1.3,-21.8,8.2,8.4
SMILES,E-sel TNF inh,TNFa cytotox,VCAM1 TNFa inh,cytoskel mod
Cc1ccc(-c2nc(NC(=O)c3nn(C)cc3[N+](=O)[O-])sc2C)cc1C,99.6*,36.3,88.6*,0.3
N#CC1=C(N)Oc2cc(O)ccc2C1c1cccs1 (configuration not stated),-4.0,-3.1,13.4,-7.1
CC(=O)c1ccc(NC(=S)N2CC(C)CC(C)C2)cc1 (configuration not stated),76.6*,.,.,.
COCC(C)NC(=O)CCS(=O)(=O)c1nc(-c2ccc(OC)cc2)cc(C(F)(F)F)n1 (configuration not stated),82.6*,.,.,.
CN1/C(=C/C(=O)c2nc(S(C)(=O)=O)ncc2Cl)C(C)(C)c2ccccc21,90.1*,17.1,-8.8,-0.4
O=C(COc1ccc(/C=N/NC(=O)c2ccccc2)cc1)Nc1ccc([N+](=O)[O-])cc1,5.2,-13.0,-1.7,16.2
Cn1nc(C(=O)OCC(=O)N2CCc3ccccc32)c2ccccc2c1=O,.,88.0*,77.0*,-20.1
Cc1ccc(O)c(C(=O)c2cc(C#N)c(=O)n(-c3c(C)n(C)n(-c4ccccc4)c3=O)c2)c1,-13.1,4.7,-25.2,22.6
CCN1C(=O)c2cccc3c(NC(=O)c4cccc(N5C(=O)CCC5=O)c4)ccc1c23,60.1*,-17.5,0.9,-25.3
COc1ccc(OC)c(-c2cc(C(=O)Nc3c(C)nn(Cc4ccccc4C)c3C)no2)c1,.,5.5,-5.0,14.7
NC(=S)N/N=C\c1ccc(-c2cccc(Cl)c2Cl)o1,0.9,49.2,80.2*,-63.8
O=C(CSc1nnc(CNc2ccc(F)cc2)o1)N1CCCc2ccccc21,63.1*,.,.,.
COc1ccc(CNC(=O)C2COc3ccccc3O2)c(OC)c1 (configuration not stated),-18.6,-30.8,-1.7,18.3
CCn1cnc2scc(-c3ccccc3)c2c1=O,-21.1,-10.1,-8.7,-7.2
COc1ccc(CCNc2oc(-c3ccc(OC)c(OC)c3)nc2C#N)cc1,5.0,20.2,23.7,-0.4
Cc1ccc(N2C(=O)C(Cl)=C(N3CCOCC3)C2=O)cc1Cl,-0.7,.,.,.
CC(C)(C)C1=CC(=O)C(=O)C(C(C)(C)C)=C1,89.0*,.,.,.
NC(=S)N/N=C/c1ccc(-c2ccc(Cl)c(Cl)c2)o1,-1.1,7.8,67.8*,-4.6
CCn1c(SCc2nc(CC(=O)Nc3ccccc3OC)no2)nnc1-c1cccs1,99.9*,7.6,-9.4,-5.5
CCOC(=O)c1sc2nc(CSc3nc4ccccc4n3CC)[nH]c(=O)c2c1C,76.7*,-4.2,-10.5,-25.5
Clc1ccc(-c2nnc(-c3ccco3)o2)cc1,77.0*,-11.7,-9.5,-1.0
Cc1ccc(-c2nc(NC(=O)c3nn(C)cc3[N+](=O)[O-])sc2C)cc1,87.0*,26.4,91.7*,-2.8
Cc1ccccc1Cn1nc(C)c(NC(=O)c2cc(-c3cccs3)on2)c1C,.,79.9*,91.2*,7.0
COc1ccc(S(=O)(=O)N(CC(=O)O)c2ccccn2)cc1,5.2,-7.1,10.5,-16.0
CCn1c(SCC(=O)O)nc2sc3c(c2c1=O)CCC3,2.3,-14.4,5.6,3.6
SMILES,E-sel TNF inh,TNFa cytotox,VCAM1 TNFa inh,cytoskel mod
CCn1c(CN2CCN(c3ccc(Cl)cc3)CC2)nc2ccccc21,14.5,-19.0,57.8*,10.4
COC(=O)c1ccc(S(=O)(=O)NCc2cccc(OC)c2)n1C,63.9*,-14.3,9.2,40.9
C/C(Cl)=C/Cn1c(NCCCn2ccnc2)nc2c1c(=O)[nH]c(=O)n2C,-12.8,-1.8,4.8,-20.1
Cc1ccc(O)c(NC(=O)CCC2CCCCC2)c1,24.9,26.1,79.3*,-16.3
Cc1noc(C)c1S(=O)(=O)N1CCC2(CC1)OCCO2,-3.8,94.7*,88.5*,-13.6
CC(=O)NCCn1c(C)cc2ccccc21,.,2.0,13.1,6.6
C#CC(=O)N(c1ccc(OC)cc1OC)C(C(=O)NC1CCCC1)c1cccs1 (configuration not stated),30.7,.,.,.
CC(=O)N1CCC(N2CCN(Cc3ccc(C)cc3)C(CCO)C2)CC1 (configuration not stated),-15.0,.,.,.
